Measured values reported in PubChem BioAssay (Tox21).
Inconclusive results are not listed. The source made the active and inactive calls. Unless noted, calls follow the shape of the full dose curve.

Experiments:
[1] = Nuclear factor erythroid 2-related factor 2/antioxidant responsive element (Nrf2/ARE) small molecule agonists: qHTS cell viability counter screen in human keratinocytes (AID 1919968; active = well fitted curve in the direction sought with a large enough effect in the repeat runs; an effect the other way counts as inactive or inconclusive; also: nearly all actives have a fitted effect of over 55% in size)
Method in brief: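 Cells of the KeratinoSens line were plated at 1,500 per well and left for 5 h before compound transfer from DMSO stocks. After a 23 h incubation (37 C, 5% CO2), CellTiter-Fluor was added. Signal was taken as fluorescence intensity 1 h later.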

[2] = Nuclear factor erythroid 2-related factor 2/antioxidant responsive element (Nrf2/ARE) small molecule agonists: luciferase reporter gene qHTS assay in human keratinocytes (AID 1919969); also: nearly all actives have a fitted effect of over 35% in size; also: potency is read from the fitted curve at half-maximal effect
[3] = molecular target: Gonadotropin-releasing hormone receptor (Homo sapiens) (UniProt P30968); experiment: Human gonadotropin-releasing hormone receptor (GnRHR) small molecule agonists, calcium flux assay in GnRHR-HEK293 cells (AID 1920063); also: nearly all actives have a fitted effect of over 35% in size
Method in brief: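 Compounds dissolved in DMSO are pin-transferred onto dye-loaded GnRHR-HEK293 cells, which were seeded 18 h before at 37 C/5% CO2. Calcium signal is read as fluorescence intensity at 1 s intervals for 3 min.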

[4] = molecular target: KiSS-1 receptor (Homo sapiens) (UniProt Q969F8); experiment: Human kisspeptin (KISS1R) small molecule agonists, calcium flux assay in KISS1R-HEK293 cells (AID 1920064; active = well fitted curve in the direction sought with a large enough effect in the repeat runs; an effect the other way counts as inactive or inconclusive)
Method in brief: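 Cell line: HEK293, stable human KISS1R. Dye loading 1 h at 37 C after 18 h culture. Read: kinetic fluorescence, 480/540 nm, 3 min at 1 s intervals.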

[5] = G protein-coupled receptor (GPCR) small molecule agonists, calcium flux assay: HEK293 wild type cell line counter screen (AID 1920065)
Method in brief: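 Tox21 10K compounds, 15 concentrations each in triplicate, pin-transferred in DMSO onto dye-loaded cells; kinetic read at 480/540 nm for 3 min, 1 s intervals.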

[6] = p53 small molecule agonists, cell-based qHTS assay with human liver microsomes (AID 1963577)
Method in brief: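 p53RE-bla cells, 4,000/well, compound added after 5 h, with human liver microsomes 0.5 mg/mL and NADPH 0.5 mg/mL final; 16 h at 37 C, then LiveBLAzer 2 h RT, fluorescence.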

[7] = p53 small molecule agonists, cell-based qHTS assay with rat liver microsomes (AID 1963578)
Method in brief: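 p53RE-bla cells, 4,000/well, pre-incubated 5 h, then given compounds plus rat liver microsomes (0.5 mg/mL final) and NADPH (0.5 mg/mL final). Incubation 16 h at 37 C; beta-lactamase reporter read by LiveBLAzer fluorescence after 2 h at room temperature.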

[8] = p53 small molecule agonists, cell-based qHTS assay with rat liver microsomes: qHTS cell viability counter screen (AID 1963580); also: nearly all actives have a fitted effect of over 45% in size; also: potency is read from the fitted curve at half-maximal effect
Method in brief: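 Counter screen for cytotoxicity under metabolic activation: rat liver microsomes and NADPH, 0.5 mg/mL final each, added with compounds to p53RE-bla HCT-116 cells; 16 h at 37 C, then ATP luminescence read.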

[9] = p53 small molecule agonists, cell-based qHTS assay: qHTS cell viability counter screen (AID 1963581); also: nearly all actives have a fitted effect of over 45% in size
Method in brief: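 ATP content measured by luminescence in HCT-116 p53RE-bla cells treated 16 h at 37 C, same wells as the reporter screen.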

[10] = p53 small molecule agonists, cell-based qHTS assay (AID 1963582; active = well fitted activation curve with a large enough effect in the signal ratio in the repeat runs, not every such curve was filed as active; the % refers to the signal ratio)
Method in brief: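 16 h compound exposure (37 C) of p53 response element–bla cells, preceded by 5 h recovery at 37 C/5% CO2; read-out via LiveBLAzer B/G FRET substrate, 2 h RT, fluorescence intensity.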

[11] = molecular target: 5-hydroxytryptamine receptor 2A (Homo sapiens) (UniProt P28223); experiment: 5-hydroxytryptamine receptor 2A (HTR2A) small molecule antagonists, cell-based qHTS assay (AID 1963586); also: nearly all actives have a fitted effect of over 45% in size
Method in brief: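 CHO cells stably expressing human HTR2A were plated for 18 h at 37 C, then loaded with calcium dye for 1 h. Compounds were preincubated 5 min at room temperature before DOI (4 nM solution) was added. Kinetic fluorescence was read for 3 min.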

[12] = molecular target: 5-hydroxytryptamine receptor 2A (Homo sapiens) (UniProt P28223); experiment: 5-hydroxytryptamine receptor 2A (HTR2A) small molecule agonists, cell-based qHTS assay (AID 1963587); also: nearly all actives have a fitted effect of over 30% in size
Method in brief: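 HTR2A-CHO cells, plated 18 h at 37 C/5% CO2, dye-loaded 1 h at 37 C; compounds in DMSO added by pin tool (agonist mode). Intracellular calcium flux read as kinetic fluorescence on FDSS over 2 min at 1 s intervals.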

[13] = molecular target: Muscarinic acetylcholine receptor M1 (Homo sapiens) (UniProt P11229); experiment: Cholinergic receptor muscarinic 1 (CHRM1) small molecule antagonists, cell-based qHTS assay (AID 1963588); also: nearly all actives have a fitted effect of over 40% in size
Method in brief: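 Compounds were tested at 15 concentrations in three independent runs. Dye-loaded CHRM1-CHO cells were exposed 5 min at room temperature before stimulation by acetylcholine added at 50nM. Intracellular calcium was read kinetically on FDSS for 3 min.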

[14] = molecular target: Muscarinic acetylcholine receptor M1 (Homo sapiens) (UniProt P11229); experiment: Cholinergic receptor muscarinic 1 (CHRM1) small molecule agonists, cell-based qHTS assay (AID 1963589); also: nearly all actives have a fitted effect of over 35% in size
Method in brief: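 Homogeneous fluorescence calcium flux, agonist mode. Human M1-expressing CHO cells; compound dosed at 15 concentrations, three independent runs; signal sampled every 1 sec.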

[15] = cAMP Responsive Elements (CRE) small molecule agonists, cell-based qHTS assay (AID 1963590)
Method in brief: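 HEK 293T cells stably bearing CRE-bla were plated at 2,000 cells per well and rested 18 h. Compounds, positive controls or DMSO were added for 3 h at 37 C. LiveBLAzer B/G substrate was then loaded for 2 h at room temperature.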

[16] = cAMP Responsive Elements (CRE) small molecule antagonists, cell-based qHTS assay (AID 1963591; active = well fitted inhibition curve with a large enough effect in the signal ratio in the repeat runs, not every such curve was filed as active; the % refers to the signal ratio)
Method in brief: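 First, CRE-bla HEK293T cells settled 18 h at 37 C. Next, compound and 0.25 uM final NKH477 were applied for 3 h. Last, LiveBLAzer B/G substrate was loaded for 2 h at room temperature.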

[17] = molecular target: Beta-2 adrenergic receptor (Homo sapiens) (UniProt P07550); experiment: Adrenergic beta2 receptor (ADRB2) small molecule antagonists, cell-based qHTS assay (AID 1963592); also: nearly all actives have a fitted effect of over 50% in size; also: potency is read from the fitted curve at half-maximal effect
Method in brief: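 Assay format: CHO-ADRB2 cells, 18-20hr seeding at 37C/5% CO2, then compound plus 1nM isoproterenol agonist mix for 0.5hr RT. Homogeneous time-resolved fluorescence cAMP detection after 1hr, expressed as 665/615 nm ratio.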

[18] = molecular target: Beta-2 adrenergic receptor (Homo sapiens) (UniProt P07550); experiment: Adrenergic beta2 receptor (ADRB2) small molecule agonists, cell-based qHTS assay (AID 1963593);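 also: CHO cells stably overexpressing human ADRB2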
Method in brief: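 CHO cells stably over-expressing ADRB2 were plated overnight at 37C, then dosed with compounds plus a stimulation mix containing 100uM IBMX and 25uM Ro-20-1724 for 0.5hr at room temperature. cAMP was measured by HTRF competition, 1hr.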

[19] = molecular target: D(2) dopamine receptor (Homo sapiens) (UniProt P14416); experiment: Dopamine D2 receptor (DRD2) small molecule agonists, cell-based qHTS assay (AID 1963594); also: nearly all actives have a fitted effect of over 35% in size
Method in brief: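 HEK293 cells stably expressing DRD2 were cultured 24 h at 37 C, then given Ro20-1724 (0.1 mM final) and compounds for 10 min at room temperature. NKH477 (200nM) was then added for 30 min. cAMP was read by HTRF.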

[20] = molecular target: D(2) dopamine receptor (Homo sapiens) (UniProt P14416); experiment: Dopamine D2 receptor (DRD2) small molecule antagonists, cell-based qHTS assay (AID 1963595; active = well fitted inhibition curve with a large enough effect in the signal ratio in the repeat runs, with a control signal flat; the % refers to the signal ratio; also: potency is read from the fitted curve at half-maximal effect)
Method in brief: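 Antagonism was scored as restored cAMP in HEK293-DRD2 cells. These cells were stimulated with 200 nM NKH477 and 12 nM quinpirole for 30 min at room temperature, in the presence of 0.1 mM Ro20-1724.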

Measured: Potency

Chain of Gonadotropin-releasing hormone receptor (Homo sapiens) (P30968 whole entry, looked up): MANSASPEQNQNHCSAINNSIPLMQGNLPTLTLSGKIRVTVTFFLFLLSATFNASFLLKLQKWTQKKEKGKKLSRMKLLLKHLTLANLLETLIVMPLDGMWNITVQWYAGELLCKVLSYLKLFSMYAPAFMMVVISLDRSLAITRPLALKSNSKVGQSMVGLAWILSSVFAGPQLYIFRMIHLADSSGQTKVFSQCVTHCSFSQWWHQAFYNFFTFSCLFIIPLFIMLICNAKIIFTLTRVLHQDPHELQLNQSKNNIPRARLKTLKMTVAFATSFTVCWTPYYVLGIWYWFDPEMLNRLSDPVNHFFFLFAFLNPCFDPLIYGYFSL
Chain of Muscarinic acetylcholine receptor M1 (Homo sapiens) (P11229 whole entry, looked up): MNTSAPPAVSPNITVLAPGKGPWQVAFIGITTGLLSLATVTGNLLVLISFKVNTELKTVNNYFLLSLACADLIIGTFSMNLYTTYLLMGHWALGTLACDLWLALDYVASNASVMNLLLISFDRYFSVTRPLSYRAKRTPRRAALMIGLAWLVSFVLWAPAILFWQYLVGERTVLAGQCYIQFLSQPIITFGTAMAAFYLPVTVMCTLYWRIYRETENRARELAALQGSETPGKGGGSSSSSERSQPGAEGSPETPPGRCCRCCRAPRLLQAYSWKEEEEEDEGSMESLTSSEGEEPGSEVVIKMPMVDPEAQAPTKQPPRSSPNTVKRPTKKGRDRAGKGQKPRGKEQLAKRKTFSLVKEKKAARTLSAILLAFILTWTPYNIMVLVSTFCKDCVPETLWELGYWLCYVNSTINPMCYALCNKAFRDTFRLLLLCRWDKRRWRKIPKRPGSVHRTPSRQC
Chain of KiSS-1 receptor (Homo sapiens) (Q969F8 whole entry, looked up): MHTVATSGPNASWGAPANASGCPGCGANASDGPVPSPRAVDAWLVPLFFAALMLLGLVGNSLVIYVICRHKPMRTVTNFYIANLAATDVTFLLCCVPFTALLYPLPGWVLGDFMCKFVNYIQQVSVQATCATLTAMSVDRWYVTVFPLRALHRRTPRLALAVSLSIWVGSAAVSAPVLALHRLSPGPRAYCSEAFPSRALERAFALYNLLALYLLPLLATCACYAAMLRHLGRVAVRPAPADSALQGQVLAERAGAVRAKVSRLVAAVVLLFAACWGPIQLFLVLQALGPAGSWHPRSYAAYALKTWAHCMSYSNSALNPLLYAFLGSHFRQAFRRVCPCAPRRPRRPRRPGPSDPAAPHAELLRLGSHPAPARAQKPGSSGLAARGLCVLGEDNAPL
Chain of Beta-2 adrenergic receptor (Homo sapiens) (P07550 whole entry, looked up): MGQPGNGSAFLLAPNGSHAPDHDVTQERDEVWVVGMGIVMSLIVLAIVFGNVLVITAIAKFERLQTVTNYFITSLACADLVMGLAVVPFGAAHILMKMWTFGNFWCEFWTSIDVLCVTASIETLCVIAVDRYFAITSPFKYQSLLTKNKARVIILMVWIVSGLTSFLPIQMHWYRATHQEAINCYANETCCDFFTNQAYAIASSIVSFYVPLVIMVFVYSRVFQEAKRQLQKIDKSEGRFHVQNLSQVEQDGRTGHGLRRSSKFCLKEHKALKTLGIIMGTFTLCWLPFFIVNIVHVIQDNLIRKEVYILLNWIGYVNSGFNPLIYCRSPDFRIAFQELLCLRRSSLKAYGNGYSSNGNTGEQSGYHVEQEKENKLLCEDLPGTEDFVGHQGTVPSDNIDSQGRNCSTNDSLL
Chain of D(2) dopamine receptor (Homo sapiens) (P14416 whole entry, looked up): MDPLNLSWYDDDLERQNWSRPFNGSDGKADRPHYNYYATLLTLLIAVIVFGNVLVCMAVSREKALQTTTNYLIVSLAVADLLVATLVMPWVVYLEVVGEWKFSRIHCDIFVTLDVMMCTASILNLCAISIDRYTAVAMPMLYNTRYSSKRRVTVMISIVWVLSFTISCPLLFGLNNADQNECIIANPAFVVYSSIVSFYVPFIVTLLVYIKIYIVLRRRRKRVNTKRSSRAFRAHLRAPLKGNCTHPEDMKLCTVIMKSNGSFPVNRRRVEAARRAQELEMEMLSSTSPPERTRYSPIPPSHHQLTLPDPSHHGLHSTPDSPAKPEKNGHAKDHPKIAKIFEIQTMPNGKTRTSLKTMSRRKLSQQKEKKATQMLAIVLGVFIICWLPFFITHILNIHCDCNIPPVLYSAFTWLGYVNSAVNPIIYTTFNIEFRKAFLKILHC
Chain of 5-hydroxytryptamine receptor 2A (Homo sapiens) (P28223 whole entry, looked up): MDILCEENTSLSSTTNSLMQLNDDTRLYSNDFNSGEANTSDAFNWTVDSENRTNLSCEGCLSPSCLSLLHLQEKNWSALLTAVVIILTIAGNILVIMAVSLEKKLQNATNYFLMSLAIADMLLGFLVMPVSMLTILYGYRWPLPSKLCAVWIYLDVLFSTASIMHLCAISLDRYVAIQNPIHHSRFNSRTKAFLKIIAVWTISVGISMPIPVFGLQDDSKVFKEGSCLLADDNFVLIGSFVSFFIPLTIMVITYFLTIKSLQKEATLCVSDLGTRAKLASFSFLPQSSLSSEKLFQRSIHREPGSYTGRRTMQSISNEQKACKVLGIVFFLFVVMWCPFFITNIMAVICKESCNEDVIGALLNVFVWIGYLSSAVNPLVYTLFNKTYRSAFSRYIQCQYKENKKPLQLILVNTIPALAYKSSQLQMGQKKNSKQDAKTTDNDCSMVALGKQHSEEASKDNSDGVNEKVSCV

Cn1c(=O)c2[nH]c(Br)nc2n(C)c1=O
inactive: [1] | [2] | [3] | [4] | [5] | [6] | [7] | [8] | [9] | [10] | [11] | [12] | [13] | [14] | [15] | [16] | [17] | [18] | [19] | [20]

CCCCCCOC(=O)C(C)CC (configuration not stated)
inactive: [1] | [2] | [3] | [4] | [5] | [6] | [7] | [8] | [9] | [10] | [11] | [12] | [13] | [14] | [15] | [16] | [17] | [18] | [19] | [20]

O=c1n(CCO)c(=O)n(CCO)c(=O)n1CCO
inactive: [1] | [2] | [3] | [4] | [5] | [6] | [7] | [8] | [9] | [10] | [11] | [12] | [13] | [14] | [15] | [16] | [17] | [18] | [19] | [20]

Cc1ccccc1S(N)(=O)=O
inactive: [1] | [2] | [3] | [4] | [5] | [6] | [7] | [8] | [9] | [10] | [11] | [12] | [13] | [14] | [15] | [16] | [17] | [19] | [20]

C=C[Si](OC(=C)C)(OC(=C)C)OC(=C)C
inactive: [1] | [2] | [3] | [4] | [5] | [6] | [7] | [8] | [9] | [10] | [11] | [12] | [13] | [14] | [15] | [17] | [20]

N#CCN(CC#N)CCN(CC#N)CC#N
inactive: [1] | [2] | [3] | [4] | [5] | [6] | [7] | [9] | [10] | [11] | [13] | [14] | [15] | [16] | [17] | [18] | [20]

CC(=C(CCOC(=O)C(C)C)SSC(CCOC(=O)C(C)C)=C(C)N(C=O)Cc1cnc(C)nc1N)N(C=O)Cc1cnc(C)nc1N
inactive: [1] | [2] | [3] | [4] | [5] | [6] | [7] | [8] | [10] | [12] | [13] | [14] | [15] | [16] | [17]

N#CCc1cccc(C(F)(F)F)c1
active: [2] 68.6 µM | [8] 45.8 µM
inactive: [1] | [3] | [4] | [5] | [6] | [9] | [10] | [11] | [12] | [13] | [14] | [15] | [16] | [17] | [18] | [19] | [20]

CC(=O)N[C@@H](CC(C)C)C(=O)O
inactive: [1] | [2] | [3] | [4] | [5] | [6] | [8] | [9] | [10] | [11] | [12] | [13] | [14] | [15] | [16] | [17] | [18] | [19] | [20]

CN(C)CCC=C1c2ccccc2CCc2ccccc21
active: [17] 24.3 µM | [20] 27.3 µM
inactive: [1] | [2] | [3] | [4] | [5] | [6] | [7] | [8] | [15] | [16] | [19]

O=c1[nH]c2ccc(Cl)cc2o1
inactive: [1] | [2] | [3] | [4] | [5] | [6] | [7] | [8] | [10] | [11] | [12] | [14] | [15] | [16] | [17] | [19] | [20]

Nc1ccncc1N
inactive: [1] | [2] | [3] | [4] | [5] | [6] | [8] | [9] | [10] | [11] | [12] | [13] | [14] | [15] | [16] | [17] | [18] | [19] | [20]

CC(C)C(=O)Nc1cccc(C2CN3CCSC3=N2)c1 (configuration not stated)
inactive: [1] | [2] | [3] | [4] | [5] | [6] | [7] | [8] | [9] | [10] | [12] | [13] | [14] | [15] | [16] | [17] | [18] | [19] | [20]

C/C(=N\O)[C@@H](C)NCC(C)(C)CN[C@H](C)/C(C)=N/O
inactive: [1] | [2] | [3] | [4] | [5] | [6] | [7] | [8] | [9] | [10] | [12] | [13] | [14] | [15] | [16] | [17] | [19] | [20]
